± gives the standard deviation of the averaged measurements. Whole data set: some 25,000 sequences, median “ln(normalized median fluorescence intensity)” near 8.9, cut for the highest 2% near 10. Shown is part of a subset that was picked to be rich in the highest values.
tested on: PfAP2-LT AP2 domain (GST-tagged); assay: gcPBM binding intensity (ln(normalized median fluorescence intensity)); higher = stronger DNA binding
How it was run: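 After 1 h on an Agilent 4 × 180k array of primer-extended double-stranded 36-bp intergenic genomic probes and negative controls, bound GST-tagged P. falciparum DNA-binding domains were detected with Alexa488 anti-GST antibody and scanned at 488 nm. The domains had been expressed in E. coli, and binding took place in 1× PBS with 1% milk, 0.2 mg/ml BSA, 0.5% salmon testes DNA and 0.03% Triton X-100. Binding intensity is the highest Masliner-normalised natural-log median intensity across replicate spots of either probe orientation.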

Sequence | gcPBM binding intensity (ln)
ACAGAAAAAAGACACACACACATAATATACATACAT [CACACA_site6991] | 10.1 ± 0.42
AAAAAAAACAGACACACACACATACACATACATACA [CACACA_site2857] | 10.2 ± 0.19
GAATTAAAATAATACGTACACACATGTATAATACAT [CACACA_site1004] | 9.21 ± 0.29
TAAACACCCATACATACACACATACATACACCCATA [CACACA_site5125] | 9.63 ± 0.18
ATTTTTATTTTATATACACACAATAATAATATAATA [CACACA_site4015] | 8.62 ± 0.36
GGTAATTATTTTGGTTGTACTCAAATATATAATATT [XGTACX_site291] | 8.89 ± 0.23
ATTATGCACGGACACACACACACACCCCTAAAAAAT [CACACA_site5426] | 10.1 ± 0.32
AAAAAAAAAAAACATACACACATACATACAGATATA [CACACA_site4681] | 9.32 ± 0.36
CATATACATAGACACACACACACATAAATAAATATA [CACACA_site6749] | 9.91 ± 0.33
GGAATATTTATACATACACACATATATTTATTTATA [CACACA_site6883] | 8.91 ± 0.38
AAGTAATCATCATAAAGTACTAAATTATATTGTCAA [XGTACX_site5841] | 8.67 ± 0.37
AAAATGAACTCACGAGCACACACACCCATATATATA [CACACA_site8247] | 9.72 ± 0.25
TAATATTTCGCACTGTGTACTGAAATATTTATATCG [XGTACX_site516] | 8.76 ± 0.36
TTTTTTTTTGAAAAAAGTACTTAATTTTTAAGAAGA [XGTACX_site3591] | 7.83 ± 0.3
ATGTAGAGTAATAGTTGTACAAGGTGTATATCTCAT [XGTACX_site6370] | 9.29 ± 0.57
TAATAATACCCAAGCACACACACACCCATATATATA [CACACA_site4831] | 10.1 ± 0.33
GGCAAATTTATTATACCCACATACATACATACATAC [XGTACX_negctrl_site186] | 9.01 ± 0.32
TGCCTTATTAAAAGAATTACACATATTTAATCGAAA [GTGCAC_negctrl_site153] | 8.31 ± 0.39
AAAAAATTATTAATTTGTACATAAATAACCAAAAAA [XGTACX_site2488] | 8.49 ± 0.52
GTTTTTTTTTTTTTGGTGCGTCATTTTCAAAAGAAG [GTGCAC_site9745] | 8.57 ± 0.41
TAAATAAAAAGACACACACACATATTTATATTTATA [CACACA_site7135] | 9.7 ± 0.19
TAAAAATATAAAACATGTACATATATGCATATATTT [XGTACX_site8093] | 8.86 ± 0.48

Sequence | gcPBM binding intensity (ln)
AAAAAAAAAAAATACACACAAACACAAATTAAATAA [CACACA_site3809] | 9.32 ± 0.32
TTTATTAAACTTGACACACACACACCCACATATATA [CACACA_site760] | 9.8 ± 0.28
AAAAAATACAGACACACACACACACGCATATAAATA [CACACA_site7644] | 10.1 ± 0.25
CATACACAGAAACACACACACATATATATATATATA [CACACA_site4519] | 10.2 ± 0.3
CAACATATATTAATATGTACATATATATAGATATAT [XGTACX_site4107] | 8.81 ± 0.44
TACACCCATGGACACACACACACGCATAAAAAAAAA [CACACA_site4933] | 9.85 ± 0.58
TTCTATTCACATTTTACACACGTCCATCGCATTTTA [CACACA_site3453] | 9.44 ± 0.46
AATATAAAAAAAAAAAAAAAAAAAAAAAAAAAGACA [CACACA_negctrl_site983] | 8.66 ± 0.5
CAAGGAACCAGACACACACACATAAATGTATATATA [CACACA_site752] | 9.62 ± 0.47
ATATATATATATATATATATATATATATTTATATAT [GTGCAC_negctrl_site180] | 9.39 ± 0.042
AAAAGGAATTATAGGAAATAAATATATACAAATATA [TGCATGCA_negctrl_site528] | 8.69 ± 0.58
AAAAAAAAAAAACATACACACATACATACATATATA [CACACA_site8222] | 9.26 ± 0.35
AATATAAGCAAATACACACACACATATAAATATGTA [CACACA_site7741] | 9.85 ± 0.35
TAAAAAGGAAGACACACACACACATATATAAATATA [CACACA_site7657] | 10.2 ± 0.34
TATTTTTATTTTACATTATTTGTTTATAATTCTTAA [CACACA_negctrl_site1358] | 8.53 ± 0.57
TACACAAACAGACACACACACACACGCGCACAAAAA [CACACA_site7192] | 10.06 ± 0.042
CACAGACACGGACACACACACACACCGATATATATA [CACACA_site4353] | 9.88 ± 0.24
AAAAAAATGAAACACACACACACATATATATATATA [CACACA_site1043] | 10.1 ± 0.085
AACACAGATAAATTAACACACACACCCATATATATA [CACACA_site9310] | 9.85 ± 0.23
CATACATAGAAACACACACACACACCCACCCACAAA [CACACA_site494] | 10.19 ± 0.028
AAAACAAATAGACACGCACACAAAAAAAAAAAAAAA [CACACA_site801] | 9.38 ± 0.6
CCCGAACAAACAAATAAACACACAAAAAAAAATATA [CACACA_site8540] | 9.15 ± 0.47

Reference: the supplement of paper PMC11417369
